Sampled rows, rich in hits. Any-hit rate of the full collection: about 13%.
Lamin A splicing: qHTS Assay for Modulators of Lamin A Splicing; HeLa LMNA splicing GFP/RFP minigene ratio, 48 h; Potency, µM (top dose mostly 46.1 µM), for inactives: at the highest dose ratio change, negative = inhibition, actives largely listed as inhibitors; 0.01% of 200,000 active; AID 1487, 2009; active = well fitted inhibition curve with a large enough effect in the signal ratio, with a control signal flat, not every such curve was filed as active; inconclusive = small, poorly fitted or top-dose-only effect, or effect the other way, or a change in a side signal; the % refers to the signal ratio; note: potency is the fitted concentration of half-maximal effect; % is set by controls: 0 for no effect and ±100 for the full control effect
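S3 HeLa stable clones carrying a lamin A-EGFP splicing minigene plus DsRed2 were seeded at 600 cells/well in Opti-MEM with 2% FBS, pin-dosed and incubated 48 h at 37°C. Acumen cytometry (488 nm) gave the GFP/RFP total-intensity ratio.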
ALDH1A1 block: qHTS Assay for Inhibitors of Aldehyde Dehydrogenase 1 (ALDH1A1) | 7.3% of 220,000 active | Purified ALDH1A1, NADH fluorescence, propionaldehyde substrate | Potency, µM (highest dose often 75.3 µM), inactives show top-dose activity, negative = inhibition, actives largely listed as inhibitors | Aldehyde dehydrogenase 1A1 (Homo sapiens), P00352 | AID 1030, 2008; active = well fitted inhibition curve with a large enough effect, not every such curve was filed as active; inconclusive = small, poorly fitted or top-dose-only effect, or another doubt; inactive = no such curve, though single readings can be large or run the other way;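 note: potency is the fitted concentration of half-maximal effect; plate controls were no enzyme wells and a reference inhibitor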
Target sequence (P00352 whole entry, looked up): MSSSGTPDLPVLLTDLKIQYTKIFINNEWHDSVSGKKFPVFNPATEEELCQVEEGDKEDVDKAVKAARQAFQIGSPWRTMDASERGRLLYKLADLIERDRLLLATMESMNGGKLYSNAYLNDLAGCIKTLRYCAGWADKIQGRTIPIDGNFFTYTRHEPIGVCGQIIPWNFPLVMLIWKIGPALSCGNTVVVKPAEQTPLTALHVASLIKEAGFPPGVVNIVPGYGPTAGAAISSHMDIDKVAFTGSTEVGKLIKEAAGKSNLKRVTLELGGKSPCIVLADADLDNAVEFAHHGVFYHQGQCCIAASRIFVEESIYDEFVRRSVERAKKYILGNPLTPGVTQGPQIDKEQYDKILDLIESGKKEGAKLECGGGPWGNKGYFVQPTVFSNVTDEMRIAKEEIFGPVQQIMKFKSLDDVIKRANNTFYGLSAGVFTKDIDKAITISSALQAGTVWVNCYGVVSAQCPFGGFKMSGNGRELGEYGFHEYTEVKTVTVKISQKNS
G9a block: qHTS Assay for Inhibitors of Histone Lysine Methyltransferase G9a. G9a H3K9 monomethylation, AlphaScreen, 2 h. 8.8% of 350,000 active. Potency, µM (top dose mostly 102 µM), for inactives: at the highest dose activity, negative = inhibition, usual class: inhibitors. Histone-lysine N-methyltransferase EHMT2 (Homo sapiens), Q96KQ7; note: potency is the fitted concentration of half-maximal effect; % is set by controls: 0 for no effect and ±100 for the full control effect; nearly all actives have a fitted effect of over 75% in size
Target sequence (Q96KQ7 913-1193 limits assumed): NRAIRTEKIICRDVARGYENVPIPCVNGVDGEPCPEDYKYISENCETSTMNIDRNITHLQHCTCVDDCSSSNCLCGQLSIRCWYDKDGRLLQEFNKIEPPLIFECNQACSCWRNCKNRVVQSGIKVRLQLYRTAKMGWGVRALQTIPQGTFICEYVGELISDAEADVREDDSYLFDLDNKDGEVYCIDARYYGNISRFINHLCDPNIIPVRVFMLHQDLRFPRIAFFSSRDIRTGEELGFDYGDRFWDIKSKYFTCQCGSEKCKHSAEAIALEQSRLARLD
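G9a (20 nM) preincubated 15 min RT with compounds, then 500 nM biotinylated H3K9 peptide and 20 uM SAM added; 2 h RT reaction. Monomethyl-H3K9 product detected by AlphaScreen with anti-H3K9me1 antibody, streptavidin donor and anti-rabbit IgG acceptor beads.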
Sfp PPTase inh: qHTS Assay for Inhibitors of Bacillus subtilis Sfp phosphopantetheinyl transferase (PPTase). 4'-phosphopantetheinyl transferase ffp (Bacillus subtilis), Q9F4F7. Biochemical Sfp PPTase activity, qHTS. Potency, µM, for inactives: largest response in the series, negative = inhibition, actives largely listed as inhibitors. 3.5% of 310,000 active. AID 1490, 2009;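 note: the enzyme is Sfp with the accession as filed and its product quenches rhodamine fluorescence; potency is the fitted concentration of half-maximal effect; 0% = enzyme reaction without inhibitor and -100% = no enzyme wells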
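After 15 min at room temperature with compound, 15 nM Sfp received 5 uM rhodamine-CoA plus 12.5 uM BHQ-2-ybbR (50 mM Hepes pH 7.6, 10 mM MgCl2). Rate came from the fluorescence difference over 30 min, ex 525/em 598 nm.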
JMJD2E inh: qHTS Assay for Inhibitors of Human Jumonji Domain Containing 2E (JMJD2E); Lysine-specific demethylase 4E (Homo sapiens), B2RXH2; JMJD2E catalytic domain, FDH-coupled NADH fluorescence (FDH is formaldehyde dehydrogenase); Potency, µM (top dose mostly 57.1 µM), inactives show at the highest dose activity change, negative = inhibition, usual class: inhibitors; 1.6% of 230,000 active; active = well fitted inhibition curve with a large enough effect, not every such curve was filed as active; inconclusive = small, poorly fitted or top-dose-only effect, or another doubt; inactive = no such curve, though single readings can be large or run the other way;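 note: potency is the fitted concentration of half-maximal effect; 0% = wells with enzyme and -100% = buffer wells without enzyme; nearly all actives have a fitted effect of over 50% in size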
miR-21 act: qHTS Assay for Modulators of miRNAs and/orActivators of miR-21; HeLa miR-21 FLuc reporter, luciferase, 48 h; Potency, µM (top dose mostly 38.3 µM), inactives show at the top dose activity change, positive = activation, usual class: activators; 340,000 tested, under 10 active; AID 2288, 2010;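 note: % of control where 0% means no effect; miR-21 action dims this reporter so a rising signal means less miR-21 action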
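HeLa miR-21-FLuc reporter line, endogenous miR-21; 2000 cells/well in DMEM/10% FBS; compound titration up to ~40uM final, 48 h, 37 degree Celsius; luciferase detection reagent, 15 min lysis, CCD luminescence.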
Starred values were filed as active, the others as inactive; ? = inconclusive; / = no result given; [ ] = remark or other dose. Unless noted, calls come from the whole dose curve; as a rule, active = well fitted curve in the direction sought with a large enough effect; inconclusive = small, poorly fitted or top-dose-only effect, or another doubt; inactive = no such curve, though single readings can be large; an effect the other way counts as inactive or inconclusive.

SMILES	Lamin A splicing	ALDH1A1 block	G9a block	Sfp PPTase inh	JMJD2E inh	miR-21 act
Fc1cccc(CNCc2ccc3c(c2)OCO3)c1	/	/	-69%	10%	/	-17%
CN1CCN(C(=O)/C(C#N)=C/c2ccc(F)cc2)CC1	-3%[46 µM]	1.8µM*	-31%	2%	-6%	-5%
COC(=O)CC1C2(C)CC34OC5(C)O[C@@]6(C7/C(=C(/O)C(C)C)C(=O)OC(c8ccoc8)[C@]7(C)C(OC(C)=O)C(OC(C)=O)[C@]6(O5)[C@@]13C)C(OC(C)=O)[C@]4(O)C2OC(=O)C(C)C (stereo partly drawn)	/	2%	-29%[2.33 µM]	4%	3%	/
CCOC(=O)c1c2c3c(cccc3[nH]c1=O)C(=O)c1ccccc1-2	/	9%	56µM*	8%	6%	-5%
COc1ccc2c(=O)c3c(=O)n(Cc4ccco4)c(-c4ccco4)nc3oc2c1	6%	?	18µM*	?	?	-3%
N#Cc1ccccc1Cn1c(SCC(=O)NCc2ccccc2)nc2ccccc21	10%[46 µM]	/	5%[12.7 µM]	/	/	-7%
Oc1cc(CN2COc3ccccc32)c(O)cc1CNC1CCCCC1	/	-2%[13.5 µM]	/	/	/	/
Fc1cnc(N2CCc3ccccc32)nc1N1CCc2ccccc21	-6%	2.2µM*	/	13%	8%	-8%
O=C(NCc1ccco1)c1ccc2c(c1)N(Cc1ccccc1F)C(=O)c1ccccc1S2(=O)=O	/	/	?	/	/	1%
CC1(C)CC(=O)c2sc(NC(=O)CN3CCOCC3)nc2C1	18%	20µM*	?	4%	-6%	0%
Cn1c(=O)c2c(nc(C(=N)SCC(=O)O)n2C)n(C)c1=O	/	-13%[13.5 µM]	/	/	/	/
COc1ccc(N=C2C(=Nc3ccc(OC)cc3)N(c3ccccc3)C(=S)N2C(=O)c2ccc(Cl)cc2)cc1	-11%	?	7.1µM*	50µM*	6%	-63%
c1ccc(SCCN2CCc3ccccc3C2)cc1	-2%	?	40µM*	-12%	?	-50%
NS(=O)(=O)c1ccc(NC(=S)Nc2ccc(S(=O)(=O)N3CCCC3)cc2)cc1	/	?	?	50µM*	-130%	1%
CCc1ccc(C2=NN(C(C)=O)C(c3ccco3)C2)cc1 (stereo not drawn)	/	-7%	/	25µM*	0%	-61%
O=C(Nc1cc(C(F)(F)F)ccc1Cl)C(NCc1ccccc1)c1ccccc1 (stereo not drawn)	?	-6%	21%[59 µM]	7%	-8%	3%
C#CCOC(=O)CCC(=O)NCCc1ccccc1	-5%	10µM*	11%	9%	-3%	-5%
O=C(NCc1cccnc1)c1ccccc1CCc1ccccc1	8%[46 µM]	?	13%	21%	-2%	-2%
CCOC(=O)N1CCN(S(=O)(=O)N2CCCC(C(=O)NCc3cccc(OC)c3)C2)CC1 (stereo not drawn)	-10%[46 µM]	/	29%	7%	/	5%
CCOC(=O)N1CCN(S(=O)(=O)CCNC(=O)c2cccc(OC)c2)CC1	/	/	50µM*	/	/	/
CCCCCN1CC(=O)N2Cc3[nH]c4ccccc4c3C[C@H]2C1=O	/	/	-14%	16%	/	-10%
Cc1ccc(C(C(=O)NC2CCCCC2)N(CCCN2CCOCC2)C(=O)c2snc(C(N)=O)c2N)cc1 (stereo not drawn)	/	/	2%	23%	/	-2%
COc1cc(S(=O)(=O)N(Cc2ccc(C)cc2)Cc2ccco2)ccc1-n1cnnn1	?	13µM*	-3%	6%	-1%	0%
Cc1nc(SCC(=O)Nc2ccccc2Cl)cc(-c2ccccc2)n1	18%[46 µM]	/	15%[59 µM]	/	/	-2%
O=C(O)c1ccc(N/N=C/C2=C(N3CCOCC3)C(=C\c3ccccc3)/CC2)cc1	/	/	/	50µM*	?	-51%
SMILES	Lamin A splicing	ALDH1A1 block	G9a block	Sfp PPTase inh	JMJD2E inh	miR-21 act
CC(C)(C)N1C(=O)c2ccc(C(=O)Nc3nccs3)cc2C1=O	14%	?	9%	13%	-7%	-34%
Cc1cc(S(=O)(=O)N(Cc2ccccc2)Cc2ccc(N(C)C)cc2)ccc1-n1cnnn1	-14%	?	8.9µM*	-4%	4%	-9%
O=C(NC(=S)N1CCOCC1)c1cc2ccccc2o1	/	25µM*	?	?	-4%	-36%
Cc1nnc(SCC(=O)c2cc(C)n(-c3c(C)n(C)n(-c4ccccc4)c3=O)c2C)s1	-1%	-1%	9%	-1%	-5%	13%
CC(=O)Nc1ccc(S(=O)(=O)N2CCN(Cc3ccccc3[N+](=O)[O-])CC2)cc1	/	22µM*	?	5%	0%	16%
Brc1ccc(-c2nn3c(-c4ccco4)nnc3s2)o1	?	?	14µM*	20µM*	-13%	-24%
CN(CCC#N)S(=O)(=O)c1ccc2[nH]cc(C(=O)NCCc3ccccc3)c(=O)c2c1	?	25µM*	?	8%	?	-3%
COc1cc(S(=O)(=O)N2CCN(c3ccccc3F)CC2)c(OC)cc1Cl	?	25µM*	16%[59 µM]	22%	-1%	-12%
COc1ccccc1NC(=O)c1cc2ccccc2o/c1=N\O	4%	?	14µM*	50µM*	-3%	-38%
CN(C(=O)CSc1nc2ccc(NC(=O)COc3ccc(F)cc3)cc2s1)c1ccccc1	?	/	-3%[59 µM]	/	/	?
Cc1ccc[n+](CC(=O)c2ccc(-c3ccccc3)cc2)c1	?	?	-3%[59 µM]	-10%	?	0%
CC(C)(C)NC(=O)CSc1nc2ccccc2n1-c1ccccc1	-12%	-12%	?	50µM*	-2%	10%
COc1ccc(NC(=O)CN2C(=O)NC3(CCCC3)C2=O)cc1S(=O)(=O)N1CCCCC1	/	/	8%[59 µM]	/	/	/
CCOc1ccc(-c2cc(C(=O)Nc3ccc(NC(C)=O)cc3)no2)cc1	-7%[46 µM]	/	8%[59 µM]	/	/	-16%
COCCn1c(SCC(=O)Nc2ccc(F)c(Cl)c2)nc2c(oc3ccccc32)c1=O	/	/	-9%[59 µM]	/	/	-14%
CN(C)S(=O)(=O)n1cc(/C=C(\NC(=O)c2ccccc2Cl)C(=O)N2CCCC2)c2ccccc21	/	/	16%	3%	/	1%
O=C(Nc1ccccc1C(=O)O)c1ncn[nH]1	-9%	4%	10µM*	45µM*	-5%	-4%
Cc1ccc(NC(=S)NCC23C=CC(O2)C2C(=O)N(c4ccc(C)cc4)C(=O)C23)cc1 (stereo not drawn)	-6%	1.3µM*	7.9µM*	35µM*	10%	-6%
Cc1ccc(CN(Cc2ccco2)c2cnc(S(C)(=O)=O)nc2C(=O)Nc2ccccc2Br)o1	1%[46 µM]	/	-51%[59 µM]	/	/	0%
Cc1ccccc1N(CC(=O)N/N=C/c1cc(Br)c(C)o1)S(C)(=O)=O	-14%	?	?	6%	0%	-9%
COc1ccc(N2CCN(c3nc(Cl)nc(N4CCOCC4)n3)CC2)cc1	-6%	0%	7.9µM*	-9%	-8%	-4%
